# Compound activity (PubChem)
# AmpC no deterg: qHTS Inhibitors of AmpC Beta-Lactamase (assay without detergent); P00811; AmpC nitrocefin hydrolysis, absorbance 480 nm, 0.0001% Triton; Potency, µM (titrated, usually from 57.1 µM), without a hit: at the highest dose activity change, negative = inhibition, most hits filed as inhibitors; 330,000 compounds, 0.52% hits; AID 485341, 2010;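 note: plate controls were no compound for no effect and no enzyme for full effect; nearly all actives have a fitted effect of over 20% in size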
# Target sequence (P00811 whole entry, looked up): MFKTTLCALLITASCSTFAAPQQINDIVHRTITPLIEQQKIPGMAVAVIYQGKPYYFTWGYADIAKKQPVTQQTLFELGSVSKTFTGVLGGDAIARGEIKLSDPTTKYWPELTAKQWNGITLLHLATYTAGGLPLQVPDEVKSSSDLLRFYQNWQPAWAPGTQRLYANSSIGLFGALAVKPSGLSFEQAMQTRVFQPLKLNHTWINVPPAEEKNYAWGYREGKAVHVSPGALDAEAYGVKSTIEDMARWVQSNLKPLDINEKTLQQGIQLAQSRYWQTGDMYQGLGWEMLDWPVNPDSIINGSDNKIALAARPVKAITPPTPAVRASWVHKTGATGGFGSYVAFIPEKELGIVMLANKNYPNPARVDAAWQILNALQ
#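 20 mM phosphate pH 7.0 + 0.01% (detergent screen) or 0.0001% Triton X-100; 5.3 nM AmpC reagent; cpd preinc 15 min RT; nitrocefin (800 uM stock) to start; A480 q20 s × 4 min; Activity was normalised to no-enzyme and no-compound control wells.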
# Sm TGR inh: qHTS Assay for the Inhibitors of Schistosoma Mansoni Peroxiredoxins; Schistosoma mansoni thioredoxin glutathione reductase (TGR), Q962Y6; purified TGR, DTNB reduction, TNB absorbance 405 nm; Potency, µM (doses to about 114 µM), inactives show top-dose activity change, negative = inhibition, actives largely listed as inhibitors; 360,000 compounds, 3% hits; AID 485364, 2010; note: nearly all actives have a fitted effect of over 60% in size
#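 TGR 20 nM + NADPH 100 uM (dispensed conc.), cpd preinc 15 min RT; start with NADPH (500 uM addition) then DTNB (15 mM addition). Kinetic TNB absorbance, 405 nm filter. Four-parameter Hill fit across titration.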
# AMA1 RON2 block: qHTS for Inhibitors of AMA1-RON; Towards Development of Antimalarial Drug Lead: Primary Screen | Plasmodium falciparum AMA1 (3D7) - RON2 peptide interaction | AlphaScreen AMA1-biotinylated RON2 peptide binding | Potency, µM (highest dose often 58.2 µM), for inactives: at the highest dose activity change, negative = inhibition, actives largely listed as inhibitors | 360,000 compounds, 0.2% hits;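 note: 0% = vehicle wells and -100% = peptide control; nearly all actives have a fitted effect of over 45% in size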
#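 AMA1 (3D7) with his tag at 25 nM final met compounds first, then biotinylated RON2 peptide at 25 nM; detection used donor plus acceptor beads, 10 µg/mL apiece, read by AlphaScreen after 30 min at room temperature.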
# AmpC detergent: qHTS Inhibitors of AmpC Beta-Lactamase (assay with detergent); P00811; AmpC hydrolysis of nitrocefin, absorbance 480 nm, 0.01% Triton; Potency, µM (doses to about 114 µM), for the others: at the highest dose activity change, negative = inhibition, usual class: inhibitors; 370,000 compounds, 0.041% hits; AID 485294, 2010;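 note: 0% = no-compound wells and -100% = no-enzyme wells; nearly all actives have a fitted effect of over 25% in size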
#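 20 mM phosphate pH 7.0 + 0.01% (detergent screen) or 0.0001% Triton X-100; 5.3 nM AmpC reagent; cpd preinc 15 min RT; nitrocefin (800 uM stock) to start; A480 q20 s × 4 min; Activity was normalised to no-enzyme and no-compound control wells.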
# FMDV inh: High Throughput Screening for Foot and Mouth Disease Virus Antivirals; FMDV antiviral cell-based qHTS; Potency, µM (series often up to 57.9 µM), for inactives: at the top dose activity change, negative = inhibition, actives largely listed as inhibitors; 410,000 compounds, 1.2% hits; AID 1159524, 2015; calls by dose curve; tested in HEK293T cells; note: read-out not given here; nearly all actives have a fitted effect of over 45% in size
# Active calls of the source: *; ? = inconclusive; / = no result shown; [ ] = dose if it differs, or a comment. An excerpt weighted towards active compounds, which were near 4.1% of everything screened. Unless noted, calls come from the whole dose curve; as a rule, active = well fitted curve in the direction sought with a large enough effect; inconclusive = small, poorly fitted or top-dose-only effect, or another doubt; inactive = no such curve, though single readings can be large; an effect the other way counts as inactive or inconclusive. Unless noted, % is set by controls: 0 for no effect and ±100 for the full control effect; potency is the fitted concentration of half-maximal effect.
SMILES,AmpC no deterg,Sm TGR inh,AMA1 RON2 block,AmpC detergent,FMDV inh
Cc1cc(NC(=O)CCS(=O)(=O)c2nc(-c3ccccc3)cc(C(F)(F)F)n2)no1,-13%,32µM*,7%,6%,25µM*
Cc1cccc2cc(C(c3nnnn3Cc3ccc4c(c3)OCO4)N3CCCC3)c(=O)[nH]c12 (stereo not drawn),29%,11µM*,0%,-13%,8%
O=C1C2C3C=CC(C3=C(c3ccccc3)c3ccccc3)C2C(=O)N1CCO (stereo not drawn),174%,8%,-18%,1%,?
O=c1[nH]c2c(s1)C(c1ccc(O)cc1)C1C3CCC(C3)C1S2 (stereo not drawn),45µM*,-17%,7%,-14%,-6%
O=C(COc1ccccc1)NC1C(=O)N2C(C(=O)O)=C(Cl)CSC12 (stereo not drawn),-19%,?,-9%,-15%,-21%
O=C(/C(=N/N=C/c1ccc(O)c(O)c1O)c1ccccc1)c1ccccc1,20µM*,0%,15%,19%,-27%
Cc1c(C(=O)N(C)CC2CCCN(C)C2)cnn1-c1nccc(-c2ccco2)n1 (stereo not drawn),/,/,/,/,19%
Cc1ccc(CN(C)C(=O)c2cccc(S(=O)(=O)N3CCc4ccccc4C3)c2)o1,51%,28µM*,-9%,0%,0%
COC(=O)c1ccccc1CSc1nsc(/C=C/N(C)C)c1C#N,28µM*,11%,0%,-1%,0%
CC1CCN(c2ccc(-c3nc(C(C)C)no3)cc2[N+](=O)[O-])CC1,/,-14%,/,-2%,39%
Cc1ccc(Sc2ccc(NC(=O)CCl)cc2)c(C)c1,-6%,?,0%,3%,32µM*
COCC(=O)n1nc(-c2ccccc2)nc1NCc1ccc(N(C)C)cc1,-6%,7%,22µM*,3%,59%
Cn1cccc1Cc1nnc(SCC(=O)N2CCOCC2)n1-c1ccc(F)cc1,2.5µM*,-34%,-2%,-10%,-21%
CC(=O)C1=C(c2ccc(Cl)cc2)N(C(C)=O)n2c(nnc2C2CCCCC2)S1,/,4%,/,-2%,?
Clc1ccc(CCNCc2ccncc2)c(Cl)c1,-7%,28µM*,?,?,-24%
O=c1ccc2cc3c([nH]c4ccc(Br)cc43)oc-2c1O,-54%,56µM*,/,-8%,/
COc1cccc(CNC(=O)c2ccc(-c3nc(CS(=O)c4ccccc4)c(C)o3)cc2)c1 (stereo not drawn),/,?,/,-1%,-10%
Cn1c(=O)c2c(nc(SCC(=O)Nc3ccc(F)cc3F)n2Cc2ccccc2)n(C)c1=O,/,-11%,/,-6%,10%
CC1(C)CC(=O)C2=C(C1)OC(N)=C(C#N)C21CCC2(CC1)OCCO2,/,22µM*,7%,-4%,/
Cc1c(NC(=O)c2ccccc2)c(=O)n(-c2ccccc2)n1C,-16%,-2%,0%,-3%,?
O=C(CSc1nc2c([nH]c3ccccc32)c(=O)n1-c1ccccc1)N1CCCCCC1,/,5%,/,1%,8%
Cc1nn(C)cc1C(C)NC(=O)c1cc(COc2cccc3cnccc23)on1 (stereo not drawn),61%,-14%,-10%,1%,20µM*
CC1CCCC(NC(=O)COC(=O)/C=C/c2ccco2)C1C (stereo not drawn),-18%,45µM*,-6%,-10%,-11%
CCc1ccc(-c2nc(CN3CCC(C(=O)N4CCN(c5ccccc5)CC4)CC3)c(C)o2)cc1,168%,1%,1%,-1%,?
CCC(C)NC(=O)C1CCN(S(=O)(=O)c2cc([N+](=O)[O-])ccc2Cl)CC1 (stereo not drawn),-21%,8%,-7%,2%,-19%
SMILES,AmpC no deterg,Sm TGR inh,AMA1 RON2 block,AmpC detergent,FMDV inh
COc1ccc(C)cc1NC(=O)c1oc2ccc(S(=O)(=O)N3CCC4(CC3)OCCO4)cc2c1C,/,12%,/,4%,-13%
CC1=C(C(=O)Nc2cc(C(=O)N3CCN(c4ccc(Cl)cc4)CC3)ccc2C)SCCO1,/,/,-3%,/,22µM*
COC(=O)/C=C1/SC(=NC(=O)c2ccc(F)cc2)NC1=O,-46%,-24%,12%,-6%,40µM*
COc1ccc(C)cc1NC(=O)NCc1ccc2c(c1)CCN2C(=O)c1ccccc1,/,-4%,/,-2%,?
Clc1ccc(CSc2cc3c(nn2)-c2ccccc2CC3)cc1Cl,0.32µM*,3%,24%,5%,0%
CCOC(=O)N1CCN(Cc2ccc3c(c2)CN(C(=O)c2cc(-c4ccccc4)on2)CCO3)CC1,/,/,/,/,28µM*
Cn1nc([N+](=O)[O-])nc1Sc1cccc2cccnc12,-17%,0%,-1%,3%,-27%
CC[n+]1c(/C=C2/C=C(C)CC(C)(C)C2)sc2ccc(OC)cc21,50%,18µM*,?,2%,20µM*
CC(C)OCCCNC(=O)CN1C(=O)c2ccccc2Sc2ncccc21,/,-2%,/,17%,-13%
CC(C)Nc1ccc(Nc2ccccc2)cc1,-33%,8.9µM*,?,?,25%
Cn1c(O)c(/C=C2\C=Nc3ccc(Br)cc32)c(=O)n(C)c1=O,-16%,-21%,2%,2%,-11%
COC(=O)c1ccccc1NC(=O)NCCc1c(C)nn(C)c1C,/,0%,/,-3%,7%
CC(=O)Nc1ncc2c(n1)CC(c1ccco1)CC2=O (stereo not drawn),-20%,-27%,-5%,5%,-7%
COc1ccc(-n2c(=O)c3c4c(sc3n(Cc3ccc(C(C)(C)C)cc3)c2=O)CCC4)c(OC)c1,/,2%,/,-1%,-13%
CCNc1ncc2nc(-c3cccs3)c(=O)n(Cc3cccs3)c2n1,/,/,/,/,1%
COc1ccc(C(c2nnnn2-c2c(C)cccc2C)N2CCC(n3c(=O)[nH]c4ccccc43)CC2)cc1 (stereo not drawn),/,/,-10%,/,?
CC(=O)Nc1cccc(-c2ccnc3c2CC(C(=O)Nc2cccc(N(C)C)c2)O3)c1 (stereo not drawn),/,/,?,/,-3%
CC(=O)c1cccc(NC(=O)c2noc3c2CC(C)CC3)c1 (stereo not drawn),/,0%,/,10%,38%
COc1ccc(CNC(=O)C2CCN(C(=O)c3ccc(F)cc3)CC2)cc1OC,-5%,1%,-8%,-3%,-22%
